Data as given in PubChem BioAssay (Tox21).
Results filed as inconclusive are left out. The source made the active and inactive calls. Unless noted, the call rests on the fitted dose curve; in most records, active means well fitted curve in the direction sought with a large enough effect in the repeat runs; inconclusive means weak or mixed curves; inactive means no such curve, though single readings can be large; an effect the other way counts as inactive or inconclusive.

Tests used:
[1] = qHTS assay to identify small molecule agonists of the vitamin D receptor (VDR) signaling pathway - cell viability counter screen (AID 743224); further: nearly all actives have a fitted effect of over 50% in size
Method in brief: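 Plated VDR-bla cells (4 h, 37C) received compound, incubated 16 h, then LiveBLAzer substrate 2 h RT; CellTiter-Glo added afterwards, luminescence read at 30 min.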

[2] = qHTS assay to identify small molecule antagonists of the vitamin D receptor (VDR) signaling pathway - cell viability counter screen (AID 743225); further: nearly all actives have a fitted effect of over 50% in size
Method in brief: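 Viability counter screen run in the same wells as the beta-lactamase reporter assay: HEK 293T VDR-UAS-bla cells, 16 h compound exposure at 37C with 3 nM (final) 1-alpha,25-dihydroxyvitamin D3. CellTiter-Glo luminescence, 30 min, room temperature.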

[3] = qHTS assay to identify small molecule agonists of the NFkB signaling pathway (AID 1159509; active means well fitted curve in the direction sought with a large enough effect in the signal ratio in the repeat runs, not every such curve was filed as active; the % refers to the signal ratio)
Method in brief: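 After overnight attachment, reporter cells received test compounds, DMSO or positive controls and were incubated 5 hr at 37 C. FRET substrate was then added for 1.5 hr at room temperature before dual-emission fluorescence reading.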

[4] = qHTS assay to identify small molecule agonists of the NFkB signaling pathway - cell viability counter screen (AID 1159515; calls by dose curve; further: nearly all actives have a fitted effect of over 55% in size)
Method in brief: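 Using the same wells as the NFkB reporter read, ME-180 NFkB-bla cells given compounds for 5 hr were assessed for viability via CellTiter-Glo, with luminescence taken after a 30 min room-temperature incubation.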

[5] = qHTS assay to identify small molecule agonists of the endoplasmic reticulum stress response signaling pathway - cell viability counter screen (AID 1159517; calls by dose curve;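 further: HeLa cells carrying an ER stress response element beta-lactamase reporter; nearly all actives have a fitted effect of over 50% in size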)
Method in brief: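 Luminescence readout: CellTiter-Glo, 30 min RT, same wells as the ESRE-bla reporter read. HeLa ESRE-bla, 1,500 cells/well, o/n 37 C; cpd 5 hr 37 C/5% CO2.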

[6] = qHTS assay to identify small molecule antagonists of the retinoid-related orphan receptor gamma (ROR-gamma) signaling pathway - cell viability counter screen (AID 1159520); further: nearly all actives have a fitted effect of over 50% in size
Method in brief: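 Tet-on ROR gamma CHO cells (1,000/well) were plated 4 hr, given compounds in DMSO for 2 hr at 37 C, then induced with 1 uM final doxycycline for 16 hr. Viability was read as ATP by CellTiter-Glo luminescence after 30 min.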

[7] = target: Nuclear receptor ROR-gamma (Homo sapiens) (UniProt P51449); assay: qHTS assay to identify small molecule antagonists of the retinoid-related orphan receptor gamma (ROR-gamma) signaling pathway (AID 1159521)
Method in brief: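 Luminescence readout (ONE-Glo, 30 min RT) after 16 h doxycycline induction; loss of signal scored as antagonism. CHO cells with TET-inducible RORγ and RORE-LUC reporter; compounds added 2 h before 1 uM final doxycycline.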

[8] = qHTS assay to identify small molecule agonists of the AP-1 signaling pathway - cell viability counter screen (AID 1159525; calls by dose curve; further: nearly all actives have a fitted effect of over 55% in size)
Method in brief: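 ME-180 AP-1-bla, 2500 cells/well, Opti-MEM + 0.5% dialyzed FBS; overnight 37 °C; cpd 15-pt titration, 5 h 37 °C; CellTiter-Glo 30 min RT; luminescence read; normalised to TOAB and DMSO controls.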

[9] = qHTS assay to identify small molecule agonists of the AP-1 signaling pathway (AID 1159526; calls by dose curve)
[10] = target: Retinoic acid receptor RXR-alpha (Homo sapiens) (UniProt P19793); assay: qHTS assay to identify small molecule agonists of the RXR signaling pathway (AID 1159527; calls by dose curve; further: nearly all actives have a fitted effect of over 35% in size)
Method in brief: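 Agonist mode; 9-cis retinoic acid positive control. HEK 293T UAS-bla reporter cells, 2% charcoal-stripped FBS, 16 hr compound exposure at 37 C/5% CO2. LiveBLAzer B/G FRET substrate 2 hr RT; ex 405, em 460/530 nm.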

[11] = qHTS assay to identify small molecule agonists of the RXR signaling pathway - cell viability counter screen (AID 1159529); further: nearly all actives have a fitted effect of over 50% in size
Method in brief: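 Luminescence from CellTiter-Glo (30 min, RT) measured viability in the same wells as the beta-lactamase reporter readout. Cells: GeneBLAzer RXR-alpha HEK 293T, 2% charcoal-stripped FBS. Compound exposure 16 hr, 37 C.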

[12] = qHTS assay to identify small molecule antagonists of the retinoid acid receptor (RAR) signaling pathway - cell viability counter screen (AID 1159551); further: nearly all actives have a fitted effect of over 35% in size
Method in brief: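 Retinol-stimulated (1 uM final) C3RL4 cells, compound 6 h, 37 C; readout CellTiter-Glo luminescence (ATP) after 30 min RT incubation.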

[13] = qHTS assay to identify small molecule antagonists of the retinoic acid receptor (RAR) signaling pathway (AID 1159552; further: nearly all actives have a fitted effect of over 50% in size)
Method in brief: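 Luminescence from a RARE luciferase reporter in C3RL4 cells served as read-out. Cells received compounds together with 1 uM final retinol and incubated 6 hr at 37 C before detection reagent was added for 30 min at room temperature.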

[14] = qHTS assay to identify small molecule agonists of the retinoic acid receptor (RAR) signaling pathway (AID 1159553); conditions: C3RL4 RARE luciferase reporter, agonist, 6 h; activation: at 73.3 µM (top of the series)
Method in brief: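 Reporter readout comes from luciferase under RARE control in C3RL4 cells; compound exposure lasts 6 hr at 37 C in 5% CO2, and luminescence is recorded following a 30 min room-temperature incubation with reagent.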

[15] = qHTS assay to identify small molecule antagonists of the estrogen related receptor (ERR) signaling pathway from Tox21 library - cell viability counter screen (AID 1224834); further: nearly all actives have a fitted effect of over 30% in size
Method in brief: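 After 17.5 h of compound exposure at 37 C, ERR cells are incubated with CellTiter-Fluor for 30 min and fluorescence intensity serves as the viability measure.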

[16] = target: Luciferin 4-monooxygenase (Photinus pyralis) (UniProt P08659); assay: qHTS assay to identify small molecule inhibitors of firefly luciferase (AID 1224835); further: nearly all actives have a fitted effect of over 25% in size
Method in brief: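 Quantitative HTS format; KM concentrations of both substrates. Purified P. pyralis FLuc activity quantified from luminescence images.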

[17] = qHTS assay to identify small molecule agonists of the constitutive androstane receptor (CAR) signaling pathway - cell viability counter screen (AID 1224836); further: nearly all actives have a fitted effect of over 45% in size
Method in brief: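 Viability read-out: CellTiter-Fluor fluorescence after 23 h compound exposure at 37 C/5% CO2 in double-stable HepG2-CYP2B6-hCAR cells, with PK11195 present at 0.75 uM final; compounds tested in 15-point titration.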

[18] = qHTS assay to identify small molecule antagonists of the constitutive androstane receptor (CAR) signaling pathway - cell viability counter screen (AID 1224837); further: nearly all actives have a fitted effect of over 45% in size
Method in brief: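 Counter screen run in HepG2-CYP2B6-hCAR cells: 4 hr settle, compound titration (15 concentrations) with 50 nM CITCO, 23 hr at 37 C/5% CO2, CellTiter-Fluor fluorescence.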

[19] = target: Nuclear receptor subfamily 1 group I member 3 (Homo sapiens) (UniProt Q14994); assay: qHTS assay to identify small molecule antagonists of the constitutive androstane receptor (CAR) signaling pathway (AID 1224838);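 further: HepG2 cells stably expressing hCAR with CYP2B6 luciferase reporter stimulated by CITCO; nearly all actives have a fitted effect of over 40% in size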
Method in brief: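 Cell line: HepG2 double-stable for hCAR and CYP2B6-2.2kb reporter. Agonist: CITCO, 50 nM final. Compounds: 15 concentrations, 24 h, 37 C. Detection: ONE-Glo luminescence.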

Measured: Potency

Sequence of Luciferin 4-monooxygenase (Photinus pyralis) (P08659 whole entry, looked up): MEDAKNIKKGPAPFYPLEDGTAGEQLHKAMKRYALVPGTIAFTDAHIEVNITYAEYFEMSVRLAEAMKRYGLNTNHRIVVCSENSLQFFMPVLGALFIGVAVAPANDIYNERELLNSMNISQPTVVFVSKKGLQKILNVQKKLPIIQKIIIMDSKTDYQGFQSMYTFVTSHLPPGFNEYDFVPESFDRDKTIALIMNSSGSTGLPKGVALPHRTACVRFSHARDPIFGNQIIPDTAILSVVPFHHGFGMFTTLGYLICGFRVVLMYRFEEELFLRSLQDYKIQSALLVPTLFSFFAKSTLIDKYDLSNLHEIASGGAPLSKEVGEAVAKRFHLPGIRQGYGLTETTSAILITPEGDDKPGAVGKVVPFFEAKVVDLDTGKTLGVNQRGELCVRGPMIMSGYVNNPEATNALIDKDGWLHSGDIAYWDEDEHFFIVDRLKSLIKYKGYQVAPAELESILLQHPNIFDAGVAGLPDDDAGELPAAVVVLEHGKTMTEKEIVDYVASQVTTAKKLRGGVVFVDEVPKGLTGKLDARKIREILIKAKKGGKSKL
Sequence of Retinoic acid receptor RXR-alpha (Homo sapiens) (P19793 whole entry, looked up): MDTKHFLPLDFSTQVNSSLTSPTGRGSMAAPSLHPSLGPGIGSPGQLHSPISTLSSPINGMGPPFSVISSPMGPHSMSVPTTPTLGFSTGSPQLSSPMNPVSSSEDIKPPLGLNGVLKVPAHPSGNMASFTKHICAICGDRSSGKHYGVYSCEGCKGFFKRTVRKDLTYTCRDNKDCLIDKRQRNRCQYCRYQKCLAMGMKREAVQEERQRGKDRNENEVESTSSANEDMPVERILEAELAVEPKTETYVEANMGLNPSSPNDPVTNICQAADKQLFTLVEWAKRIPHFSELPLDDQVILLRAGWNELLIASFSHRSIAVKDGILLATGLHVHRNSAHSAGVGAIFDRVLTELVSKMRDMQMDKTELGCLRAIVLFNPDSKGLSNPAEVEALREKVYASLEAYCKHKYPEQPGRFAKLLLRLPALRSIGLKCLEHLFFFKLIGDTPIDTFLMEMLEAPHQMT
Sequence of Nuclear receptor subfamily 1 group I member 3 (Homo sapiens) (Q14994 whole entry, looked up): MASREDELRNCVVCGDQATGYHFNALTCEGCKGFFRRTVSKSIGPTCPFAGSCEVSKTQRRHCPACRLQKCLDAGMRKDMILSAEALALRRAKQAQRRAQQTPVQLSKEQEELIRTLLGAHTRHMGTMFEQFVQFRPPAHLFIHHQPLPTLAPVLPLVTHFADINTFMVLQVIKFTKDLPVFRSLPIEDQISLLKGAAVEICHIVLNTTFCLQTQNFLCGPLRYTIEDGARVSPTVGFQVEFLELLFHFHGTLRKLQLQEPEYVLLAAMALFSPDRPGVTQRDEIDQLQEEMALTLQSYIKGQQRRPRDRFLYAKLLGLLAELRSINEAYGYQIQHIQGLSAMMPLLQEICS

CN[C@@H]1[C@H](O)[C@H](NC)[C@H]2O[C@@]3(O)C(=O)C[C@@H](C)O[C@H]3O[C@@H]2[C@H]1O
not listed: [19]
inactive: all other assays above

CC(Cl)COP(=O)(OCC(C)Cl)OCC(C)Cl (stereo not drawn)
not listed: [14] | [15]
inactive: all other assays above

CCCCCCCCCCCCCCCCCCN(C)C
not listed: [2] | [5] | [8] | [11] | [18] | [19]
inactive: all other assays above

C=C(C)C(=O)OCCCCCCOC(=O)C(=C)C
not listed: [14] | [19]
inactive: all other assays above

CC1=CC[C@H](CC=O)C1(C)C
not listed: [19]
inactive: all other assays above

COC(/C=C(\C)CCC=C(C)C)OC
not listed: [19]
inactive: all other assays above

CNC(=O)C(c1ccccc1)c1ccccc1
not listed: [15] | [19]
inactive: all other assays above

CCCCCCCCOC(C)=O
not listed: [5] | [14] | [16] | [19]
inactive: all other assays above
